In all, about 5,500 compounds went through this assay and about 2,000 (36%) were called active. About 18% were inconclusive and are not listed. Rule as the data show it: active = normalized growth mostly below about 0.91 (no sharp cut-off); inconclusive = no clear call, values can overlap the other calls; inactive = mostly above about 0.92. Some of the results follow.
Test: chemical genetic growth profiling, strain panel (AID 1159580);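 also: tested at 20 µM; growth read once vehicle control cultures reached saturation at 30 °C; 1 = growth at the plate median or of vehicle wells; lower values mean less growth of the strain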
Details: growth OD

Measured: normalized growth

CC(=O)S[C@@H]1CC2=CC(=O)CC[C@]2(C)[C@H]2CC[C@@]3(C)[C@@H](CC[C@@]34CCC(=O)O4)C12 (stereo not given in full)
inactive: S. cerevisiae deletion strains, locus YJR043C, strain POL32, hits give low values 1.01 | S. cerevisiae deletion strains, locus YJR066W, strain TOR1, hits give low values 0.981 | S. cerevisiae deletion strains, locus YJR075W, strain HOC1, hits give low values 1.01 | S. cerevisiae deletion strains, locus YKL009W, strain mrt4, hits give low values 1.01 | S. cerevisiae deletion strains, locus YKL068W, hits give low values 1.01 | S. cerevisiae deletion strains, locus YKL085W, strain MDH1 (second series), hits give low values 1.01 | S. cerevisiae deletion strains, locus YKL085W, strain MDH1, hits give low values 1.01 | S. cerevisiae deletion strains, locus YKL160W, strain elf1, hits give low values 1.03 | S. cerevisiae deletion strains, locus YKL190W, strain CNB1, hits give low values 0.995 | S. cerevisiae deletion strains, locus YKR001C, strain vps1, hits give low values 1.03 | S. cerevisiae deletion strains, locus YKR026C, strain gcn3, hits give low values 1.01 | S. cerevisiae deletion strains, locus YKR091W, strain srl3, hits give low values 1.01 | S. cerevisiae deletion strains, locus YLL001W, strain dnm1, hits give low values 1.05 | S. cerevisiae deletion strains, locus YLL026W, hits give low values 1.01 | S. cerevisiae deletion strains, locus YLL041C, strain sdh2, hits give low values 1.01 | S. cerevisiae deletion strains, locus YLR027C, strain aat2, hits give low values 1.02 | S. cerevisiae deletion strains, locus YLR039C, strain RIC1, hits give low values 1.02 | S. cerevisiae deletion strains, locus YLR058C, strain SHM2, hits give low values 1 | S. cerevisiae deletion strains, locus YLR102C, strain apc9, hits give low values 1.02 | S. cerevisiae deletion strains, locus YLR113W, strain HOG1, hits give low values 1.03 | S. cerevisiae deletion strains, locus YLR221C, strain rsa3, hits give low values 0.984 | S. cerevisiae deletion strains, locus YLR258W, strain gsy2, hits give low values 0.997 | S. cerevisiae deletion strains, locus YLR262C, strain YPT6 (second series), hits give low values 1.03 | S. cerevisiae deletion strains, locus YLR262C, strain YPT6, hits give low values 1.04 | S. cerevisiae deletion strains, locus YLR268W, strain sec22, hits give low values 1.03 | S. cerevisiae deletion strains, locus YLR320W, strain mms22, hits give low values 0.975 | S. cerevisiae deletion strains, locus YLR330W, strain CHS5, hits give low values 1.01 | S. cerevisiae deletion strains, locus YLR342W, strain FKS1 (second series), hits give low values 1 | S. cerevisiae deletion strains, locus YLR342W, strain FKS1, hits give low values 1.05 | S. cerevisiae deletion strains, locus YLR357W, strain rsc2, hits give low values 1.06 | S. cerevisiae deletion strains, locus YLR370C, strain arc18, hits give low values 1.02 | S. cerevisiae deletion strains, locus YLR371W, strain rom2, hits give low values 1.03 | S. cerevisiae deletion strains, locus YLR384C, strain iki3, hits give low values 1.01 | S. cerevisiae deletion strains, locus YLR418C, strain cdc73, hits give low values 1.03 | S. cerevisiae deletion strains, locus YML016C, strain PPZ1, hits give low values 1 | S. cerevisiae deletion strains, locus YML032C, strain rad52, hits give low values 1.02 | S. cerevisiae deletion strains, locus YML120C, strain ndi1, hits give low values 1.02 | S. cerevisiae deletion strains, locus YML124C, strain tub3, hits give low values 1.04 | S. cerevisiae deletion strains, locus YMR058W, strain fet3, hits give low values 1.01 | S. cerevisiae deletion strains, locus YMR078C, strain ctf18, hits give low values 1.03 | S. cerevisiae deletion strains, locus YMR125W, strain sto1, hits give low values 1.01 | S. cerevisiae deletion strains, locus YMR129W, hits give low values 1.01 | S. cerevisiae deletion strains, locus YMR205C, strain PFK2, hits give low values 1.02 | S. cerevisiae deletion strains, locus YMR223W, strain ubp8, hits give low values 1.03 | S. cerevisiae deletion strains, locus YMR231W, strain pep5, hits give low values 1.01 | S. cerevisiae deletion strains, locus YMR307W, strain GAS1, hits give low values 0.999 | S. cerevisiae deletion strains, locus YNL067W, strain RPL9B, hits give low values 1.01 | S. cerevisiae deletion strains, locus YNL071W, strain lat1, hits give low values 1.01 | S. cerevisiae deletion strains, locus YNL183C, strain NPR1, hits give low values 0.977 | S. cerevisiae deletion strains, locus YNL209W, strain ssb2, hits give low values 1.01 | S. cerevisiae deletion strains, locus YNL233W, strain BNI4, hits give low values 1.01 | S. cerevisiae deletion strains, locus YNL248C, strain rpa49, hits give low values 0.97 | S. cerevisiae deletion strains, locus YNL250W, strain rad50, hits give low values 1.02 | S. cerevisiae deletion strains, locus YNL271C, strain bni1, hits give low values 1.04 | S. cerevisiae deletion strains, locus YNL298W, strain CLA4, hits give low values 1.04 | S. cerevisiae deletion strains, locus YNL307C, strain MCK1, hits give low values 1.04 | S. cerevisiae deletion strains, locus YNL322C, strain KRE1 (second series), hits give low values 1 | S. cerevisiae deletion strains, locus YNL322C, strain KRE1, hits give low values 1 | S. cerevisiae deletion strains, locus YNR049C, strain mso1, hits give low values 1.01 | S. cerevisiae deletion strains, locus YNR052C, strain pop2, hits give low values 1.02 | S. cerevisiae deletion strains, locus YOL006C, strain TOP1, hits give low values 0.994 | S. cerevisiae deletion strains, locus YOL012C, strain htz1 1.16 | S. cerevisiae deletion strains, locus YOL147C, strain pex11, hits give low values 1.02 | S. cerevisiae deletion strains, locus YOR001W, strain rrp6, hits give low values 1.03 | S. cerevisiae deletion strains, locus YOR061W, strain CKA2, hits give low values 1 | S. cerevisiae deletion strains, locus YOR069W, strain VPS5, hits give low values 1 | S. cerevisiae deletion strains, locus YOR070C, strain gyp1, hits give low values 0.996 | S. cerevisiae deletion strains, locus YOR080W, strain dia2, hits give low values 1.03 | S. cerevisiae deletion strains, locus YOR083W, strain WHI5, hits give low values 1 | S. cerevisiae deletion strains, locus YOR106W, strain vam3, hits give low values 1.04 | S. cerevisiae deletion strains, locus YOR136W, strain idh2, hits give low values 1.03 | S. cerevisiae deletion strains, locus YOR144C, strain elg1, hits give low values 1.01 | S. cerevisiae deletion strains, locus YOR184W, strain ser1, hits give low values 1.03 | S. cerevisiae deletion strains, locus YOR231W, strain MKK1, hits give low values 1.02 | S. cerevisiae deletion strains, locus YOR265W, strain rbl2, hits give low values 1.01 | S. cerevisiae deletion strains, locus YOR270C, strain vph1, hits give low values 0.968 | S. cerevisiae deletion strains, locus YOR290C, strain snf2, hits give low values 0.977 | S. cerevisiae deletion strains, locus YOR316C, strain cot1, hits give low values 1.03 | S. cerevisiae deletion strains, locus YPL051W, strain arl3, hits give low values 1.01 | S. cerevisiae deletion strains, locus YPL078C, strain atp4, hits give low values 1.04 | S. cerevisiae deletion strains, locus YPL106C, strain sse1, hits give low values 0.985 | S. cerevisiae deletion strains, locus YPL240C, strain hsp82, hits give low values 1 | S. cerevisiae deletion strains, locus YPL241C, strain CIN2, hits give low values 1 | S. cerevisiae deletion strains, locus YPL256C, strain CLN2, hits give low values 1.09 | S. cerevisiae deletion strains, locus YPR119W, strain clb2, hits give low values 1.03 | S. cerevisiae deletion strains, locus YPR141C, strain kar3, hits give low values 1.03 | S. cerevisiae deletion strains, locus YPR163C, strain tif3, hits give low values 1.04 | S. cerevisiae deletion strains, locus YPR167C, strain met16, hits give low values 1.03 | S. cerevisiae deletion strains, strain wtn01, hits give low values 1.03 | S. cerevisiae strains, strain wild type, hits give low values 1

Source: PubChem BioAssay AID1159580 (chemical genetic matrix, 2015)
